Experimental findings from PubChem BioAssay (Tox21) are described below.

Records with an inconclusive call do not appear. Values without a mark were called inactive. The source made the active and inactive calls. The call rests on the fitted dose curve; in most records, active means well fitted inhibition curve with a large enough effect in the signal ratio in the repeat runs (not every such curve was filed as active); inconclusive means weak or mixed curves; inactive means flat fitted curve, though single readings scatter; the % refers to the signal ratio.
On the % scale 0 is the no-effect control and ±100 the full control effect; potency means the concentration at half of the fitted maximal effect.

Sequence of Progesterone receptor (Homo sapiens) (P06401 whole entry, looked up): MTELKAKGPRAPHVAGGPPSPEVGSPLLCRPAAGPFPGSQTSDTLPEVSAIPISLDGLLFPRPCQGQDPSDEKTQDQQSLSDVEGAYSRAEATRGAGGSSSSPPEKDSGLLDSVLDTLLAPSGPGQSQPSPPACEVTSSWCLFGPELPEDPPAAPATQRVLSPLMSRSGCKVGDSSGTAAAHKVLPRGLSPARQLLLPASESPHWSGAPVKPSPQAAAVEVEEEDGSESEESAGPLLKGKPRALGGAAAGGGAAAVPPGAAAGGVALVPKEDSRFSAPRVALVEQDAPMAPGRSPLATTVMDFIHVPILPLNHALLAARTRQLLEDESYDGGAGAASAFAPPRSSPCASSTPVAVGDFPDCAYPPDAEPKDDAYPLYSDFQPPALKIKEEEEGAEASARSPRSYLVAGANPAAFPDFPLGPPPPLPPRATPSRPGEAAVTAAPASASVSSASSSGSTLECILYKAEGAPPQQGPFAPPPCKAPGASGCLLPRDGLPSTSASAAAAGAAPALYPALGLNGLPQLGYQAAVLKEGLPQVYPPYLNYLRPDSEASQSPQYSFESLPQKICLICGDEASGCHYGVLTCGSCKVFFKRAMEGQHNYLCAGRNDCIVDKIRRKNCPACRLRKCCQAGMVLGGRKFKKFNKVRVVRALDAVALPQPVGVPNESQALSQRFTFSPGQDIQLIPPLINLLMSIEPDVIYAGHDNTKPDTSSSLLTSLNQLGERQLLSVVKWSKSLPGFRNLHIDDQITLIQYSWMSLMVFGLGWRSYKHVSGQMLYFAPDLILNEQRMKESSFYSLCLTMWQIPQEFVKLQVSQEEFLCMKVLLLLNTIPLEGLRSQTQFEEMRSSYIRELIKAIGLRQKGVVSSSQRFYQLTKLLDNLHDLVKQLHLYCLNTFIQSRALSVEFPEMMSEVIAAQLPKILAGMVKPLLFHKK

The target in the assay is Progesterone receptor (Homo sapiens) (UniProt P06401). Nature of the assay: qHTS assay to identify small molecule antagonists of the progesterone receptor (PR) signaling pathway (AID 1346795). The following applies: PR-UAS-bla HEK293T, beta-lactamase FRET ratio, 16 h; series mostly up to 92.4 µM; activity change, negative = inhibition: at the top concentration. The source says:
National Center for Advancing Translational Sciences [NCATS]
NIH Chemical Genomics Center [NCGC]
U.S. Environmental Protection Agency [EPA]
National Institutes of Environmental Health Sciences [NIEHS]
National Toxicology Program [NTP]
U.S. Food and Drug Administration [FDA]
Progesterone receptor (PR), a nuclear hormone receptor, plays an important role in development, metabolic homeostasis and reproduction. […] Endocrine disrupting chemicals (EDCs) and their interactions with steroid hormone receptors like PR causes disruption of normal endocrine function. To identify the compounds that inhibit PR signaling, a PR-UAS-bla GripTite cell line i.e. PR-UAS-bla HEK293T (Invitrogen, Carlsbad, CA, USA) containing a beta-lactamase reporter gene under the control of an Upstream Activator Sequence (UAS) was used to screen Tox21 10K compound library.
Tox21 Assay Protocol Summary:
PR-UAS-bla HEK293T cells were dispensed at 3,000 cells/4 uL of assay medium containing 2% charcoal stripped FBS per well into black wall/clear-bottom 1536-well plates using a Multidrop Combi (ThermoFisher Scientific, Waltham, MA) dispenser. After the assay plates were incubated at a 37C and 5% CO2 for 6 hr, 23 nL of compounds dissolved in DMSO, positive controls or DMSO only was transferred to the assay plate by a Pintool station (Kalypsys, San Diego, CA), followed by addition of 1 uL (1nM as final concentration) of Promegestone (R5020) in assay medium using a BioRAPTR FRD (Flying Reagent Dispenser, Aurora Discovery, San Diego, CA). The plates were incubated at 37C and 5% CO2 for 16 hr. Then 1 uL of LiveBLAzer B/G FRET substrate was added using a FRD. After the plates were incubated at room temperature for 2 hours, fluorescence intensity was measured by an Envision plate reader (PerkinElmer, Shelton, CT).
(Quantitative high-throughput screening tests each substance at several concentrations.)
For the molecule `C=CC(=O)OCC(Br)CBr` (stereo not given), the “activity change, negative = inhibition” value was -0.384%.

For `O=C1c2ccccc2C(=O)c2c(Cl)cccc21`, the “activity change, negative = inhibition” value is -8.72% [at 42.5 µM].

`CCOC(=O)OC(=O)OCC`: the “activity change, negative = inhibition” value is -2.86%.

Consider `CCOc1nc(F)cc2nc(S(=O)(=O)Nc3c(Cl)cccc3C(=O)OC)nn12`, for which the “activity change, negative = inhibition” value is 0.11%.

Take `O=C(CCCCCCCCc1cccnc1)N1CCC(C=C(c2ccccc2)c2ccccc2)CC1`: the Potency is 21.7 µM (active).

As for `CSc1nnc(C(C)(C)C)c(=O)[nH]1`, the “activity change, negative = inhibition” value is 0.168%.

As to `Nc1cc([N+](=O)[O-])cc(Cl)c1O`, the “activity change, negative = inhibition” value is -4.7%.

In the case of `CCC(C)(C)c1ccc(CC(C)CN2C[C@@H](C)O[C@@H](C)C2)cc1` (stereo not given in full), the “activity change, negative = inhibition” value was -5.18% [at 42.5 µM].

`CCCCCCCCc1ccc(Nc2ccc(CCCCCCCC)cc2)cc1`: the “activity change, negative = inhibition” value was -8.66% [at 42.5 µM].

Regarding `CC(=O)Nc1ccc(N=Nc2cc(C)ccc2O)cc1`, the Potency was 48.6 µM (active).

For `CN1CCN(C)CC1`, the “activity change, negative = inhibition” value is -14.8%.

`c1ccc(-c2ccc(C(c3ccccc3)n3ccnc3)cc2)cc1` (stereo not given): the Potency was 5.96 µM (active).

For `CCCCCCCCCC[N+](C)(CCCCCCCCCC)CCC[Si](OC)(OC)OC`, the “activity change, negative = inhibition” value is 5.11%.

As for `CCNc1nc(NC(C)(C)C)nc(OC)n1`, the “activity change, negative = inhibition” value was -18%.

For `CCCCCCCCCCCCN1CCCC1=O`, the Potency was 48.6 µM (active).

For the molecule `N#Cc1ccc(C/C(=N/NC(=O)Nc2ccc(OC(F)(F)F)cc2)c2cccc(C(F)(F)F)c2)cc1`, the Potency is 27.3 µM (active).

As to `CCOc1ccc([N+](=O)[O-])cc1`, the Potency was 27.7 µM (active).

On to `C=C1CC[C@H]2O[C@]2(C)CC[C@@H]2[C@@H]1CC2(C)C`, for which the “activity change, negative = inhibition” value is -0.165%.

Turning to `CC(C)(C)C1=CC(=O)C(C(C)(C)C)=CC1=O`, the “activity change, negative = inhibition” value is -24.2% [at 42.5 µM].

On to `NC(=O)c1ccccc1Cl`, for which the “activity change, negative = inhibition” value was 2.35%.

For `C=CC(=O)O[C@H]1C[C@@H]2CC[C@@]1(C)C2(C)C`, the “activity change, negative = inhibition” value was 0.096%.

As to `CCC(O)CO` (stereo not given), the “activity change, negative = inhibition” value is -0.256%.

Take `CC(c1cc(C(C)(C)C)cc(C(C)(C)C)c1O)c1cc(C(C)(C)C)cc(C(C)(C)C)c1O`: the “activity change, negative = inhibition” value is -12.8%.

As to `C=C[Si](C)(C)Cl`, the activity change, negative = inhibition is 4.87% [at 8.39 µM].

Regarding `Cc1ccc(C2OC[C@@H]3OC(c4ccc(C)cc4)O[C@H]([C@H](O)CO)[C@@H]3O2)cc1` (stereo not given in full), the “activity change, negative = inhibition” value was 4.5%.

In the case of `NC(=O)C1CO1` (stereo not given), the “activity change, negative = inhibition” value was 2.82%.

Take `O=[N+]([O-])c1ccc(O)c2ncccc12`: the Potency was 0.531 µM (active).

In the case of `C/C=C/C(=O)C1=C(C)C=CCC1(C)C`, the “activity change, negative = inhibition” value was -0.166%.

As for `CCCCCCCCCCCC(=O)Cl`, the “activity change, negative = inhibition” value is -6%.

Take `O=S(=O)(c1ccc(OCc2ccccc2)cc1)c1ccccc1O`: the Potency is 48.6 µM (active).

Take `[Cl][Sc]([Cl])[Cl]`: the “activity change, negative = inhibition” value is 3.85%.

As to `CCOC=C(C(=O)OCC)C(=O)OCC`, the “activity change, negative = inhibition” value was 0.459%.

On to `O=C1CCC/C=C\CCCCCCCCCC1`, for which the Potency is 48.6 µM (active).

Take `Nc1ccc(Cl)c([N+](=O)[O-])c1`: the Potency is 54.5 µM (active).

With `CCN(CC)c1ccc(N=Nc2ccccc2)cc1`, the Potency is 19.3 µM (active).

For the molecule `COc1cc([C@@H]2c3cc4c(cc3[C@@H](O[C@@H]3O[C@@H]5CO[C@@H](C)O[C@H]5[C@H](O)[C@H]3O)[C@H]3COC(=O)[C@H]23)OCO4)cc(OC)c1O`, the Potency was 24.1 µM (active).

For the molecule `Nc1ccc(F)c([N+](=O)[O-])c1`, the “activity change, negative = inhibition” value is -10.8%.

As for `CC(C=O)c1ccccc1` (stereo not given), the “activity change, negative = inhibition” value was -3.62%.

Regarding `C=CC(C)(C)O`, the “activity change, negative = inhibition” value was 4.19%.

For `O=C1CCC(=O)N1`, the “activity change, negative = inhibition” value is -6.28%.
